Tau FP inhib = tau fibrillization inhibition (FP). Potency, µM (series often up to 57.7 µM), usual class: inhibitors. 0.39% of 280,000 active. P10636. AID 1468. K18 P301L tau heparin fibrillization, Alexa594 FP, 6 h; note: nearly all actives have a fitted effect of over 55% in size
Target sequence (P10636 561-689 P618L limits assumed): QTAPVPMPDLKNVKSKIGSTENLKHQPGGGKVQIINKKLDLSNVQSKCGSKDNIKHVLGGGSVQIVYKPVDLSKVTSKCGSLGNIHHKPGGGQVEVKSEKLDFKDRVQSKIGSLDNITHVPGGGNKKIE
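Human tau K18 […] P301L fragment, 15 uM unlabeled plus 0.24 uM Alexa 594-labeled tau (final), with compound and 20 uM heparin in 100 mM sodium acetate pH 7; 6 hr at 37 C, then Alexa 594 FP read.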
GoLoco inh red = blocks human Gai1 binding to RGS12 GoLoco peptide, red readout | P63096 | Gai1:RGS12 GoLoco peptide FP, rhodamine, 10 min | Potency, µM (top dose mostly 61.6 µM), usual class: inhibitors | 0.44% of 230,000 active; active = well fitted inhibition curve with a large enough effect, not every such curve was filed as active; inactive = no such curve, though single readings can be large or run the other way; note: nearly all actives have a fitted effect of over 30% in size
Target sequence (P63096 whole entry, looked up): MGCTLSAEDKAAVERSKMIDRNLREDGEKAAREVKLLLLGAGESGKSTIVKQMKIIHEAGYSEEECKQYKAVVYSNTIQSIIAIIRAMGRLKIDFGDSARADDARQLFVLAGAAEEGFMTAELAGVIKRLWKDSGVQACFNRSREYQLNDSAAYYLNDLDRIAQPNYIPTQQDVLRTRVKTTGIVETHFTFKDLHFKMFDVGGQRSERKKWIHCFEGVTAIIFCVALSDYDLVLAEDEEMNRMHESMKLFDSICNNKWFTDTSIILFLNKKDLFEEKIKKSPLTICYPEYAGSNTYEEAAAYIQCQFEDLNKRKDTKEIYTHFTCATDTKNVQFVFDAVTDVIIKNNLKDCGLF
Tau fluor counter = counter-screen for tau fibril formation inhibitors; tau K18 P301L Alexa594 fluorescence, heparin fibrillization; Potency, µM (highest dose often 57.7 µM); 0.93% of 280,000 active; note: nearly all actives have a fitted effect of over 55% in size
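Human K18 P301L tau (15 uM unlabeled plus 0.24 uM Alexa 594-labeled, final) in 100 mM sodium acetate pH 7 was mixed with compound and 20 uM heparin and incubated 6 hr at 37 C.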
Tau ThT inhib = blocks human tau fibril formation measured by thioflavin T; P10636; 2.1% of 270,000 active; recombinant tau K18 P301L, heparin-induced fibrillization, ThT fluorescence; Potency, µM (doses to about 57.4 µM), usual class: inhibitors; note: nearly all actives have a fitted effect of over 55% in size
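ThT emission at 510 nm, taken 1 hr after adding 30 uM dye, quantifies aggregates formed when 20 uM heparin acts on human tau K18 P301L for 6 hr at 37 C.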
TRb-SRC2 inh = inhibitors of human thyroid hormone receptor beta-SRC2 interaction; P10828; TRbeta-SRC2 peptide binding, fluorescence polarization; receptor liganded with 1 µM T3; Potency, µM (titrated, usually from 106 µM), hits mostly inhibitors; 0.065% of 280,000 active; AID 1469; note: nearly all actives have a fitted effect of over 50% in size
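A fluorescence polarization screen tested compounds at multiple concentrations against complex formation between 0.6 uM TRb ligand-binding domain and 20 nM Texas Red SRC2 peptide, with 1 uM T3 present; readout after 5 hr.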
TR SRC2 fluor cs = Texas Red fluorescence interference in TRb-SRC2 counter-screen; TRb/SRC2 Texas Red total fluorescence interference; Potency, µM (highest dose often 106 µM); 0.29% of 280,000 active; active = well fitted curve in either direction with a large enough effect; inconclusive = small, poorly fitted or top-dose-only effect
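Human TRb ligand-binding domain at 0.6 uM with 20 nM Texas Red SRC2 peptide in Tris buffer containing 1 uM T3 and 5% DMSO, incubated with compound 5 h at ambient temperature. Total fluorescence (555/632 nm) calculated as parallel + 2 × perpendicular.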
A number is an active result; . = inactive; ? = inconclusive; / = not tested or not shown; [ ] = dose if it differs, or a comment. Compounds with a hit are over-represented: about 3.2% of the library has one in this group of screens. Unless noted, calls come from the whole dose curve; as a rule, active = well fitted curve in the direction sought with a large enough effect; inconclusive = small, poorly fitted or top-dose-only effect, or another doubt; inactive = no such curve, though single readings can be large; an effect the other way counts as inactive or inconclusive.

SMILES	Tau FP inhib	GoLoco inh red	Tau fluor counter	Tau ThT inhib	TRb-SRC2 inh	TR SRC2 fluor cs
COc1ccc(C2NC3=C(CCCC3)C(C#N)(C#N)C2(C#N)C#N)cc1 (stereo unspecified)	?	.	?	25µM	?	.
COc1ccc(CNC(=O)Nc2ccc([N+](=O)[O-])cc2)cc1	/	/	/	/	.	.
c1ccc(-c2nn[nH]n2)c(Nc2cccc3c2CCCC3)c1	/	/	/	/	.	.
CC[C@H]1C(c2cccc(Cl)c2)=NN(c2ccccc2)[C@@H]1CO	.	.	14µM[quencher]	?	.	.
O=C(N/N=C/c1ccc(O)cc1)c1[nH]c2ccc(Br)cc2c1-c1ccccc1	?	.	13µM[quencher]	.	.	.
CCOc1cc(CNc2ccc(O)cc2)cc(Cl)c1OCc1ccccc1	.	/	16µM[quencher]	?	?	?
COC(=O)c1c(-c2cccs2)csc1NC(=O)c1ccc(C(C)C)cc1	?	/	.	?	.	.
CC(=O)Oc1ccc(/C=C/C(=O)CC2OC(Oc3cc(OC(C)=O)c4c(c3)O[C@@H](c3ccc(OC(C)=O)cc3)CC4=O)C(OC(C)=O)C(OC(C)=O)C2OC(C)=O)cc1 (stereo partly specified)	.	.	.	.	.	.
C=CC[n+]1c(-c2ccc(Cl)cc2Cl)csc1Nc1c(C)n(C)n(-c2ccccc2)c1=O	.	.	.	?	.	.
Cc1nc(NCc2ccco2)c2c(C)c(C)sc2n1	.	.	.	.	.	.
C=C1c2cccc(O)c2C(O)=C2C(=O)[C@]3(O)C(O)=C(C(N)=O)C(=O)C(N(C)C)C3C(O)C12 (stereo partly specified)	.	.	.	?	.	40µM[quencher]
CC(C)c1ccc(NC(=S)Nc2ccc3cn[nH]c3c2)cc1	.	.	.	?	.	.
Cc1ccc(-c2[nH]c3ccccc3c2SCCNC(=O)c2ccc(S(=O)(=O)N(C)C)cc2)cc1	.	/	?	.	.	.
O=C(NCCSc1c(-c2ccc(Cl)cc2)[nH]c2ccccc12)c1ccc(S(=O)(=O)N2CCOCC2)cc1	.	/	4µM[quencher]	.	.	.
COc1ccccc1Nc1nc(-c2sc(NC(=O)c3ccccc3)nc2C)cs1	.	.	?	?	.	.
CNc1cc([N+](=O)[O-])ccc1OCc1ccccc1	.	.	?	11µM	.	.
C=CCn1c(SCC(=O)NC2CCCC2)nc2scc(-c3ccco3)c2c1=O	?	.	.	28µM	.	.
COC(=O)c1ccccc1NC1=C/C(=N\S(=O)(=O)c2cccs2)c2ccccc2C1=O	.	.	?	?	?	.
CCN(Cc1cccc(S(=O)(=O)O)c1)c1ccc(C(=C2C=CC(=[N+](CC)Cc3cccc(S(=O)(=O)O)c3)C=C2)c2ccccc2S(=O)(=O)[O-])cc1	/	/	/	/	.	.
Cc1cc(C)cc(Nc2cc(C(=O)NCCCN(C)C3CCCCC3)c3ccccc3n2)c1	.	/	3.2µM[quencher]	?	.	.
COc1ccc(OC)c(Nc2nc(-c3sc(C)nc3C)cs2)c1	?	.	?	14µM	.	.
C=CC(C1=CC(=O)C=CC1=O)c1ccccc1 (stereo unspecified)	.	.	?	?	.	.
COc1ccc(NC(=S)NC(NC(=O)c2ccccc2Cl)C(Cl)(Cl)Cl)c([N+](=O)[O-])c1 (stereo unspecified)	.	.	?	?	.	.
O=C(Nc1cc(Cl)cc2c1[nH]c1cnccc12)c1cccnc1	/	/	/	/	.	.
Nc1ncnc2oc(-c3ccco3)c(-c3ccco3)c12	?	.	?	20µM	.	?
SMILES	Tau FP inhib	GoLoco inh red	Tau fluor counter	Tau ThT inhib	TRb-SRC2 inh	TR SRC2 fluor cs
N#C/C(=N/Nc1ccc([N+](=O)[O-])cc1)C(=N)N1CCCCC1	.	.	.	10µM	.	.
Nc1c(C(=O)N/N=C/c2ccc(Cl)cc2)cnn1-c1ccccc1	.	.	.	.	.	.
CNC(=O)c1c(NC(=O)/C=C/c2ccccc2)sc2c1CCC2	.	/	?	14µM	.	.
Cc1cccc(OCC(=O)Nc2nc3ccc([N+](=O)[O-])cc3s2)c1	.	.	?	2µM	.	.
CCOc1ccc(Br)cc1C1C(C(=O)OC)=C(C)NC2=C1C(=O)c1ccccc12 (stereo unspecified)	.	/	7.9µM[quencher]	10µM	.	.
Cc1nc2ccccc2n1CCC(=O)O	.	.	.	.	.	.
O=c1/c(=C\c2cccc(O)c2)sc2nc(-c3ccccc3)c(-c3ccccc3)n12	25.1µM	.	?	11.2µM	.	.
O=C(Nc1ccc2nsnc2c1)N1CCCCCC1	.	.	.	.	.	.
CC1(C)CC(=O)C(N=Nc2ccc3ncsc3c2)=C(O)C1	.	.	.	?	.	.
CCCC/C=C/[C@H](c1ccccc1)[C@H](CO)Cc1ccc([N+](=O)[O-])cc1	/	/	/	/	.	.
COc1ccccc1C1CCN(c2cc(O)ccc2[N+](=O)[O-])CC1	?	.	?	20µM	.	.
NNC(=S)Nc1ccc(S(=O)(=O)N2CCCCC2)cc1	.	.	16µM[quencher]	.	.	.
O=c1c(C(c2ccc(Cl)cc2)c2c(O)nc3n(c2=O)CCS3)c(O)nc2n1CCS2	?	.	.	?	.	.
CSCC[C@H](NC(=O)[C@H](CC(C)C)NC(=O)CNC(=O)[C@H](Cc1ccc(O)cc1)NC(=O)[C@H](Cc1ccccc1)NC(=O)[C@H](CCC(N)=O)NC(=O)[C@H](CCC(N)=O)NC(=O)[C@@H]1CCCN1C(=O)[C@H](CCCCN)NC(=O)[C@@H]1CCCN1C(=O)[C@@H](N)CCCN=C(N)N)C(N)=O	/	/	/	/	.	?
COc1ccc(OC)c(Nc2nc(-c3sc(NC(=O)C(C)(C)C)nc3C)cs2)c1	.	.	14µM[quencher]	?	.	.
COc1ccc(Nc2nc3ccc(C)cc3nc2-n2nc(C)cc2C)cc1Cl	?	/	14µM[quencher]	.	.	.
Cc1nc(C)c(-c2csc(Nc3ccc(F)cc3)n2)s1	?	.	20µM[quencher]	?	.	.
COC(=O)N1[C@H]2CC[C@@]3(C)CC(=O)C[C@]1(C)C3c1ccccc12	.	.	.	.	.	.
CC[n+]1c(/C=C/c2ccc(N(C)C)cc2)ccc2ccccc21	.	.	.	.	.	.
CC(=O)c1cccc2c(O)c(C3=Nc4ccccc4C3=O)[nH]c12	?	.	?	3.5µM	.	.
c1ccc(-c2nc(-c3cccs3)[nH]c2-c2ccccc2)cc1	.	.	?	.	.	.

Compound activity deposited in PubChem BioAssay by National Center for Advancing Translational Sciences (NCATS).
